Data from PubChem BioAssay AID652162 (Broad Institute, 2013).
Several values for one entry are separate records, joined by “and”; a condition that tells them apart may be missing. Equal entries are not always repeated. The whole screen tested about 350,000 compounds, of which about 840 (0.24%) were called active. Only a selection was taken, and actives are over-represented in it overall. Unmarked numbers belong to inactive results. No stated cut-off is given here; in the data, active means inhibition above about 10%; inactive means the rest.

Target: Toxin B (Clostridioides difficile) (UniProt P18177)
Assay: TcdB glycohydrolase inhibitors, primary screen, biochemical, single point, plate reader (AID 652162)
Settings: TcdB glycohydrolase enzymatic assay, at 9.99 µM, stronger effect = higher value

Chain of Toxin B (Clostridioides difficile) (P18177 whole entry, looked up): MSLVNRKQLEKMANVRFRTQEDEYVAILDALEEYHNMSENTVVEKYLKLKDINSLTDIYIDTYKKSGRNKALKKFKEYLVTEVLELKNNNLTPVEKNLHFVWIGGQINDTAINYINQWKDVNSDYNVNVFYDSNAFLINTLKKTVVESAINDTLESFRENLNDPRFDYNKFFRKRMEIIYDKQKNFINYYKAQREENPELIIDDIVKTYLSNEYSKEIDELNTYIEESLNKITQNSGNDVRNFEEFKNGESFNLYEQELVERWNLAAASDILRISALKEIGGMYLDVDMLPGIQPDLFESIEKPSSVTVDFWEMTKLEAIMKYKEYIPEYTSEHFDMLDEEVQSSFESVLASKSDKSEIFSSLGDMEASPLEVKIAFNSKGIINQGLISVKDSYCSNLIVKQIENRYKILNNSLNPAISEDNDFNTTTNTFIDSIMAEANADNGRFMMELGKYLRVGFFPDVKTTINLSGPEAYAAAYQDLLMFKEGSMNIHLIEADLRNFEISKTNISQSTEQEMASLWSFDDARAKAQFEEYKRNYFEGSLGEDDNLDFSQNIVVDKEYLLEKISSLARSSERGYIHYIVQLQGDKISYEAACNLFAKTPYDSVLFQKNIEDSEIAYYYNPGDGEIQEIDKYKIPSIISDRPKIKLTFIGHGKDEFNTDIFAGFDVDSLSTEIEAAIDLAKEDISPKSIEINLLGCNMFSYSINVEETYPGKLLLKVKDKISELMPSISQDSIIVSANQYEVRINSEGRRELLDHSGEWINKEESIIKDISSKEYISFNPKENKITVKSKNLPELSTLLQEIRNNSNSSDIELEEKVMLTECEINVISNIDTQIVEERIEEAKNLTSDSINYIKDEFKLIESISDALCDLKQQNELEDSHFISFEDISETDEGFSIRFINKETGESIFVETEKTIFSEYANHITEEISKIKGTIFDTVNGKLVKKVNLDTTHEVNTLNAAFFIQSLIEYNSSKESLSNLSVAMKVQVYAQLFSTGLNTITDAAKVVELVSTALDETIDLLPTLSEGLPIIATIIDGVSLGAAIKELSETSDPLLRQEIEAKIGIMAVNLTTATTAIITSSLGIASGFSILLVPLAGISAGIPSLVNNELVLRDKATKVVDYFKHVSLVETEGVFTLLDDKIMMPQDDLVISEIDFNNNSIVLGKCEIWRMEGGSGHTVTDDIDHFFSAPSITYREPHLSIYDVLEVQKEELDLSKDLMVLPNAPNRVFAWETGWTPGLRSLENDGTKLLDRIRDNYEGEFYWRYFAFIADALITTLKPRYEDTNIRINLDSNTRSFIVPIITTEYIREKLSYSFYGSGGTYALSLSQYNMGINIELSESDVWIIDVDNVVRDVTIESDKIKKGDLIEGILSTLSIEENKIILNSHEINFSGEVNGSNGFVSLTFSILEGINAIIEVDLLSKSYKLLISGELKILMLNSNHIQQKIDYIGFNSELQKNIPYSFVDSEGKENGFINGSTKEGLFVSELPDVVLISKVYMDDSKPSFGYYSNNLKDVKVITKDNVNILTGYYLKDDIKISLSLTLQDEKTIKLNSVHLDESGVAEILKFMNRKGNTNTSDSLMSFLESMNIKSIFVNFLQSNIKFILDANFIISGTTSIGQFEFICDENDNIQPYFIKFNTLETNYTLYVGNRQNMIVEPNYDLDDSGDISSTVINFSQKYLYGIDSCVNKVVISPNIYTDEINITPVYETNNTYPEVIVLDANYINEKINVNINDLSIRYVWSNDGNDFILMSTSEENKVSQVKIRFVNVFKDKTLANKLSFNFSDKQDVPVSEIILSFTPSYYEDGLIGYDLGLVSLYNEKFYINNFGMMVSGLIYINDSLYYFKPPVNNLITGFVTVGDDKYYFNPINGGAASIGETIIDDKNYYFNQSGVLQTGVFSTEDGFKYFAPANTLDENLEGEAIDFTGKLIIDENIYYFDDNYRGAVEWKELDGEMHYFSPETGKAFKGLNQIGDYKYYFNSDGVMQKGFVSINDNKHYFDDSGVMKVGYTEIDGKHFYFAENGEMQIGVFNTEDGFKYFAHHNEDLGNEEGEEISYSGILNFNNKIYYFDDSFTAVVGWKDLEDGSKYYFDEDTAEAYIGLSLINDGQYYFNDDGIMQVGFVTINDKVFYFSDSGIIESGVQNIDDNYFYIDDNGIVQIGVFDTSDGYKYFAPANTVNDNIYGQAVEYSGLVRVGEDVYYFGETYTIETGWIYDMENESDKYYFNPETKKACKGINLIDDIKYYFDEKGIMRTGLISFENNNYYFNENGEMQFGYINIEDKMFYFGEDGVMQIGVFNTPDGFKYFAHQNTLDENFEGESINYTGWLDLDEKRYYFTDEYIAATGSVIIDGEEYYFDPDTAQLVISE

Which inhibition does the source give for CCS(=O)(=O)N1CCC2(CC1)CN(S(=O)(=O)c1ccc(C)cc1)[C@H](CO)c1[nH]c3cc(OC)ccc3c12 here?
The inhibition was -1.12%.

Which inhibition does the source give for COc1ccc(NC(=O)N(C)C[C@H]2Oc3c(NC(=O)C4CC4)cccc3C(=O)N([C@@H](C)CO)C[C@@H]2C)cc1 here?
Its inhibition is -0.546%.

How did the inhibition turn out when COCCNC(=O)[C@@H]1[C@@H](CO)[C@@H]2Cn3c(ccc(-c4ccccc4F)c3=O)[C@@H]2N1C(=O)C1CC1 was run?
Its inhibition is -1.01%.

Which inhibition does the source give for CC(C)CC#Cc1cnc2c(c1)C(=O)N([C@@H](C)CO)C[C@@H](C)[C@@H](CN(C)C(=O)c1cccnc1)O2 here?
The inhibition was -0.559%.

For CNC(=O)C[C@@H]1CC[C@@H]2[C@H](COC[C@H](O)CN2Cc2ccc(C(F)(F)F)cc2)O1, which inhibition is on record?
The inhibition was -1.26%.

Which inhibition does the source give for O=C(Nc1ccc(F)cc1)N[C@H]1CC[C@H](CCn2cc(-c3ccc(F)cc3)nn2)O[C@@H]1CO here?
Its inhibition is -2.54%.

Which inhibition does the source give for N#C[C@H]1[C@@H](c2ccccc2C2=CCCCC2)[C@H](CO)N1C(=O)c1ccccn1 here?
The inhibition was -7.67%.

C[C@H](CO)N1C[C@H](C)[C@H](CN(C)S(=O)(=O)c2cccc(F)c2)Oc2ncc(/C=C/c3ccccc3)cc2C1=O was tested. Which inhibition did it give?
The inhibition was 0.994%.

Which inhibition does the source give for COc1ccc(C(=O)OCC(=O)Nc2ccc3[nH]c(=O)[nH]c3c2)c(OC)c1OC here?
The inhibition was 11.5% (active).

CNC[C@H]1OCCCC[C@@H](C)Oc2ccc(NS(C)(=O)=O)cc2C(=O)N([C@@H](C)CO)C[C@H]1C was tested. Which inhibition did it give?
Its inhibition is 0.355%.

Which inhibition does the source give for C[C@H](CO)N1C[C@H](C)[C@@H](CN(C)Cc2ccc(C(F)(F)F)cc2)Oc2ccc(NC(=O)CCC(F)(F)F)cc2C1=O here?
Its inhibition is 0.866%.

CCC(=O)N(C)C[C@H]1Oc2cc(C#CC3CC3)ccc2S(=O)(=O)N([C@H](C)CO)C[C@H]1C was tested. Which inhibition did it give?
The inhibition was -0.263%.

CNC[C@H]1Oc2ncc(-c3ccccc3C)cc2C(=O)N([C@@H](C)CO)C[C@@H]1C was tested. Which inhibition did it give?
The inhibition was 0.537%.

How did the inhibition turn out when Nc1nnn(CC(=O)N/N=C/c2ccc(O)cc2)n1 was run?
The inhibition was 13.2% (active).

With CO[C@@H]1CN(C)C(=O)c2cc(NC(C)=O)ccc2OC[C@H](C)N(Cc2ccccc2F)C[C@@H]1C as the compound, how does the inhibition read?
Its inhibition is -0.886%.

How did the inhibition turn out when Cc1noc(C)c1S(=O)(=O)N(C)C[C@@H]1Oc2c(NS(=O)(=O)c3cn(C)cn3)cccc2C(=O)N([C@H](C)CO)C[C@@H]1C was run?
Its inhibition is -0.292%.

How did the inhibition turn out when C[C@@H]1CN([C@H](C)CO)C(=O)c2cc(-c3ccc(C(=O)N(C)C)cc3)cnc2O[C@H]1CN(C)C(=O)C1CC1 was run?
The inhibition was 1.01%.

Which inhibition does the source give for CCC(CC)C(=O)N1CC(=O)Nc2ccc(Br)cc2C1c1ccccc1 (stereo not given) here?
Its inhibition is 3.15%.

Which inhibition does the source give for O=C(CSC1c2ccccc2-c2ccccc21)N/N=C/c1ccccc1 here?
Its inhibition is 2.65%.

Which inhibition does the source give for Cc1ccccc1S(=O)(=O)NCC[C@@H]1CC[C@H](NC(=O)C2CCCCC2)[C@@H](CO)O1 here?
Its inhibition is 0.652%.

For CNC(=O)C[C@H]1CC[C@H]2[C@H](COc3ccc(NC(=O)c4cccc(F)c4)cc3C(=O)N2C)O1, which inhibition is on record?
Its inhibition is -0.293% and -0.193%.

N#C[C@H]1N[C@H](CO)[C@H]1c1ccc(-c2cccc(F)c2)cc1 was tested. Which inhibition did it give?
Its inhibition is -1.58%.

For COc1ccccc1-c1cnc2c(c1)C(=O)N([C@H](C)CO)C[C@H](C)[C@H](CN(C)C(=O)CN(C)C)O2, which inhibition is on record?
Its inhibition is 0.748%.

Which inhibition does the source give for CC(=O)N1CCCCN2[C@H](C1)[C@@H](c1ccc(-c3ccc(F)cc3)cc1)[C@@H]2CO here?
The inhibition was -0.351%.

How did the inhibition turn out when C[C@@H]1CN([C@H](C)CO)C(=O)c2cccc(NS(=O)(=O)c3ccc(F)cc3)c2O[C@@H]1CN(C)C(=O)Nc1ccc(C(F)(F)F)cc1 was run?
The inhibition was 0.036%.

For COCC(=O)Nc1ccc2c(c1)OC[C@H](C)N(C(=O)c1ccccc1F)C[C@H](C)[C@H](OC)CN(C)C2=O, which inhibition is on record?
Its inhibition is 0.041%.

Which inhibition does the source give for O=C(C[n+]1ccccc1)N/N=C/c1ccc(O)cc1 here?
The inhibition was 11.1% (active).

With O=C(COc1ccc([N+](=O)[O-])cc1Cl)Nc1ccc2[nH]c(=O)[nH]c2c1 as the compound, how does the inhibition read?
Its inhibition is 0.327%.

Which inhibition does the source give for COC(=O)Cc1nnn2c1[C@H](C)[C@@H](OC)c1cc(Br)ccc1-2 here?
The inhibition was 0.213%.

How did the inhibition turn out when O=C(c1cccc(F)c1)N1CC[C@@H]2[C@H](CO)Nc3ccc(-c4ccccc4)cc3[C@@H]21 was run?
The inhibition was -1.25%.

How did the inhibition turn out when CCC(=O)N(C)C[C@H]1Oc2cc(/C=C/c3ccccc3)ccc2S(=O)(=O)N([C@H](C)CO)C[C@H]1C was run?
Its inhibition is 0.008%.

How did the inhibition turn out when C/C=C/c1ccc2c(c1)O[C@H](CN(C)Cc1cccc(F)c1)[C@H](C)CN([C@H](C)CO)S2(=O)=O was run?
Its inhibition is 0.906%.

Which inhibition does the source give for COCC(=O)N1C[C@H]2[C@@H](c3ccccc31)[C@@H](CO)N2C(=O)NC(C)C here?
Its inhibition is -0.399%.

For O=C(N[C@H]1C=C[C@@H](CC(=O)N2CCc3ccccc3C2)O[C@@H]1CO)C1CCOCC1, which inhibition is on record?
The inhibition was 1.24%.

Which inhibition does the source give for C[C@@H]1CCCCO[C@@H](CN(C)C(=O)NC2CCCCC2)[C@H](C)CN([C@H](C)CO)C(=O)c2cc(NC(=O)Nc3cccc4ccccc34)ccc2O1 here?
Its inhibition is -0.319%.

How did the inhibition turn out when COc1ccc(NC(=O)N[C@H]2CC[C@@H](CCNC(=O)c3cc(Cl)cc(Cl)c3)O[C@H]2CO)cc1 was run?
The inhibition was -0.154%.

Cc1nnc(Sc2nc3c(c(=O)[nH]c(=O)n3C)n2Cc2ccccc2)s1 was tested. Which inhibition did it give?
Its inhibition is -0.878%.

CN1C(=O)c2cc(NC(=O)c3cccc(F)c3)ccc2OC[C@@H]2O[C@@H](CC(=O)NCC3CCCCC3)CC[C@H]21 was tested. Which inhibition did it give?
Its inhibition is 27.1% (active) and 19.3% (active).

With Cc1ccc(-c2ccc(C3[C@H]4CNC[C@@H]3N4S(=O)(=O)c3ccccc3C)cc2)cc1 (stereo not given in full) as the compound, how does the inhibition read?
Its inhibition is -0.326% and -0.213%.

Which inhibition does the source give for COCCN(C(=O)C(C)C)c1nnc(-c2ccc(C(C)(C)C)cc2)s1 here?
The inhibition was 10.1% (active).

Which inhibition does the source give for O=C(C[C@@H]1CC[C@H](NC(=O)Cc2ccccn2)[C@H](CO)O1)NCCc1ccncc1 here?
The inhibition was -1.24%.

CN1CCN(/N=C/c2c[nH]c3ccccc23)CC1 was tested. Which inhibition did it give?
The inhibition was 12.7% (active).

How did the inhibition turn out when Cc1cccc(S(=O)(=O)N2CCCCN3[C@@H](CO)[C@H](c4ccc(-c5cccnc5)cc4)[C@@H]3C2)c1 was run?
The inhibition was 0.453%.

Which inhibition does the source give for Cc1ccccc1-c1ccc(C2[C@@H]3CN(C(=O)C4CCCCC4)C[C@H]2N3)cc1 (stereo not given in full) here?
Its inhibition is -3.88% and 0.934%.

With O=C(C[C@H]1CC[C@@H]2[C@H](COC[C@@H](O)CN2CC2CC2)O1)NCC1CC1 as the compound, how does the inhibition read?
The inhibition was -1.35%.
